Results reported in the supplement of paper PMC13380429.

Test system: Vero E6 infected with SARS-CoV-2
Assay: inhibition of SARS-CoV-2 cytopathic effect; higher = more antiviral protection, active = above 15
Settings: 48 h

Measured: inhibition of SARS-CoV-2 cytopathic effect

CC(C)CN(C[C@@H](OP(=O)(O)O)[C@H](Cc1ccccc1)NC(=O)O[C@H]1CCOC1)S(=O)(=O)c1ccc(N)cc1 [fosamprenavir]
inactive: 1 nM -0.69% | 8.33 nM 0.83% | 100 nM 0.76% | 833.33 nM -0.52% | 10000 nM -2.55%

Cc1cnc(-c2cc(N3CCN(C(=O)CCS(C)(=O)=O)CC3)ncc2Cl)c(C)c1
inactive: 1 nM -1.36% | 8.33 nM -0.24% | 100 nM 0.43% | 833.33 nM -2.37% | 10000 nM -0.86%

O=C([O-])C(O)[C@H](O)[C@@H](O)[C@H](O)[C@H](O)CO.O=C([O-])C(O)[C@H](O)[C@@H](O)[C@H](O)[C@H](O)CO.[Ca+2] (stereo not given in full) [calcium-gluceptate]
inactive: 1 nM -7.86% | 8.33 nM -1.7% | 100 nM -4.55% | 833.33 nM -3.31% | 10000 nM -3.66%

CC(C)(O)CC(=O)O [beta-hydroxy-beta-methylbutyrate]
inactive: 1 nM 3.1% | 8.33 nM -2.04% | 100 nM -6.91% | 833.33 nM -3.9% | 10000 nM -3.42%

Oc1ncnc2[nH]ncc12 [allopurinol]
inactive: 1 nM -15.3% | 8.33 nM -12.3% | 100 nM -11.2% | 833.33 nM -10.9% | 10000 nM -7.04%

Cc1c(-c2ccnn2C)cc(C(=O)NCc2ccc(S(C)(=O)=O)cn2)c(=O)n1-c1cccc(C(F)(F)F)c1
inactive: 1 nM -2.24% | 8.33 nM -0.81% | 100 nM -0.79% | 833.33 nM -2.96% | 10000 nM -0.81%

CCOC(=O)c1cc(C#N)c(N2CCC(C(=O)NS(=O)(=O)Cc3ccccc3)CC2)nc1C
inactive: 1 nM 3.08% | 8.33 nM 2.38% | 100 nM 0.44% | 833.33 nM 1.19% | 10000 nM -2.86%

C[C@H]1O[C@@H](n2cc(F)c(=O)[nH]c2=O)[C@H](O)[C@@H]1O [doxifluridine]
inactive: 1 nM -2.13% | 8.33 nM -1.63% | 100 nM 1.63% | 833.33 nM -0.27% | 10000 nM -0.71%

O=C1Nc2ccc(I)cc2C1=Cc1cc(Br)c(O)c(Br)c1
inactive: 1 nM 2.36% | 8.33 nM 0.05% | 100 nM 1.54% | 833.33 nM 2.76% | 10000 nM 8.55%

COc1ccccc1OC(=O)C(C)c1ccc(CC(C)C)cc1 (stereo not given) [metoxibutropate]
inactive: 1 nM -3.38% | 8.33 nM -2.87% | 100 nM -1.26% | 833.33 nM -1.98% | 10000 nM -3.16%

CC(=O)Oc1ccc(C(c2ccc(OC(C)=O)cc2)c2ccccn2)cc1 [bisacodyl]
inactive: 1 nM 0.11% | 8.33 nM -1.99% | 100 nM -2.25% | 833.33 nM 1.04% | 10000 nM 2.49%

COc1ccc2[nH]c([S+]([O-])Cc3ncc(C)c(OC)c3C)nc2c1 (stereo not given) [omeprazole]
inactive: 1 nM 0.48% | 8.33 nM 2.24% | 100 nM 1.08% | 833.33 nM 3.07% | 10000 nM 1.79%

C[N+](C)(C)[C@@H](Cc1c[nH]c(=S)[nH]1)C(=O)O [L-ergothioneine]
inactive: 1 nM 1.26% | 8.33 nM -1.22% | 100 nM 2.33% | 833.33 nM 2.82% | 10000 nM 0.9%

OC(CCN1CCCCC1)(c1ccccc1)C1CCCCC1 (stereo not given) [trihexyphenidyl]
inactive: 1 nM -14.3% | 8.33 nM -7.63% | 100 nM -2.35% | 833.33 nM -9.38% | 10000 nM -10.1%

COc1cc2c(cc1OC)CC(=O)N(CCCN(C)C[C@H]1Cc3cc(OC)c(OC)cc31)CC2 [ivabradine]
inactive: 1 nM -0.16% | 8.33 nM -0.37% | 100 nM -0.32% | 833.33 nM -1.75% | 10000 nM -1.11%

CCC1NC(=O)c2cc(S(N)(=O)=O)c(Cl)cc2N1 (stereo not given) [quinethazone]
inactive: 1 nM -8.29% | 8.33 nM -6.61% | 100 nM -4.32% | 833.33 nM -5.24% | 10000 nM -5.16%

Cc1ccc2c(c1)c1c3n2CCNC3CCC1 (stereo not given) [pirlindole]
inactive: 1 nM -1.68% | 8.33 nM -2.42% | 100 nM -1.65% | 833.33 nM 0.99% | 10000 nM -3.66%

Cc1sc(C)c2c1CCC=C2c1c[nH]cn1
inactive: 1 nM -1.05% | 8.33 nM -1.35% | 100 nM -1.5% | 833.33 nM -2.81% | 10000 nM -2.28%

Cc1ccc(-c2n[nH]c3c2C(c2cccc(O)c2)N(c2ccc(C(=O)O)cc2)C3=O)cc1 (stereo not given)
inactive: 1 nM -0.75% | 8.33 nM -0.46% | 100 nM 3.03% | 833.33 nM 3.6% | 10000 nM 5.17%

C1CCN2C[C@@H]3C[C@@H](CN4CCCC[C@@H]34)[C@H]2C1 [sparteine-sulfate]
inactive: 1 nM 0.15% | 8.33 nM 4.17% | 100 nM 3.05% | 833.33 nM 1.05% | 10000 nM -2.55%
